Measurements as given in the GenesisPotency data set.
The campaign covered roughly 290,000 compounds. About 3,000 (1%) were called active. Rule as the data show it: active = inhibition mostly above about 36% (no sharp cut-off); inactive = mostly below about 34%. Shown is part of a subset that was picked to be rich in actives.

What follows are compounds tested against T1, Nucleotide-binding oligomerization domain-containing protein 1, Homo sapiens (UniProt Q9Y239) (assay: NOD1 signaling inhibitors, primary screen, cell-based, luminescence, uHTS (AID 1578)).
T1 sequence (whole entry): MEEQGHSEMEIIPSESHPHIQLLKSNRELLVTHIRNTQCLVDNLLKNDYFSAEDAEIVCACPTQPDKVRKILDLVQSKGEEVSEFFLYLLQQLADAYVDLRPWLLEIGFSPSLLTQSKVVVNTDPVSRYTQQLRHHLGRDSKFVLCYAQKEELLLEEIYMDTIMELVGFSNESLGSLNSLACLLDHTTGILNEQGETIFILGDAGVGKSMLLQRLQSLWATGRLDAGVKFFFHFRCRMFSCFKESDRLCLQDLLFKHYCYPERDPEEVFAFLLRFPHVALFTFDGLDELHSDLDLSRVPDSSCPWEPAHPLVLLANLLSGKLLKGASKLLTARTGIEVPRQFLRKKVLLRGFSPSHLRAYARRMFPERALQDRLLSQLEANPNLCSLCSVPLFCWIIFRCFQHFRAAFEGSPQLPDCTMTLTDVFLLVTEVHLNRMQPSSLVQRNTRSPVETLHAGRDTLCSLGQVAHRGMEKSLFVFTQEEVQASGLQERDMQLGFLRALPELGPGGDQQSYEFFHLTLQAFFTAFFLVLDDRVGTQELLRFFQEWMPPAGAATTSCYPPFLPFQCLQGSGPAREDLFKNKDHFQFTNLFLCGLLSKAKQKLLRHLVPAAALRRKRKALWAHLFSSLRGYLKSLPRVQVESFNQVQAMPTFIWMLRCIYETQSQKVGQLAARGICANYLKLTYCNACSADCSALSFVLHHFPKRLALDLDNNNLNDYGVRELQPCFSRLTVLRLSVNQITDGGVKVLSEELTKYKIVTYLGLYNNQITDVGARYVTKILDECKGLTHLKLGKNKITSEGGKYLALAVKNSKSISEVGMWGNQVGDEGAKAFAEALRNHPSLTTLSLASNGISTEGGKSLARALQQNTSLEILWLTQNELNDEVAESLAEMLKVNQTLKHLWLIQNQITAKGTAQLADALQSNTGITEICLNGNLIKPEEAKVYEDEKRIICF

outcome, active:
CC1=C(C(=O)OCc2ccc3c(c2)OCO3)C(c2ccc(Cl)cc2)NC(=O)N1 (stereo not drawn), CC(=O)c1c(C)[nH]c(C(=O)OCC(=O)Nc2ccc(C)cc2[N+](=O)[O-])c1C, COc1ccc(-c2csc3ncnc(NCCO)c23)cc1, N=C1SCC(=O)N1c1ncc(Cc2cccc(Cl)c2)s1, COc1ccc(-c2cn[nH]c2-c2ccc(O)cc2O)cc1, O=C(Nc1ccc(Cl)c(Cl)c1)Nc1ccc(Br)cc1F, COc1ccc(-n2cnc3ccccc32)cc1, CCCc1nnc(NC(=O)c2nc(S(=O)(=O)Cc3ccc(C)cc3)ncc2Cl)s1, Cc1ccc(NC(=O)c2ccccc2NS(=O)(=O)c2ccc(Cl)s2)cc1S(=O)(=O)N1CCOCC1, C/C(=N\NC(=O)C1COc2ccccc2O1)c1ccccn1 (stereo not drawn), Cc1ccc(NC(=O)c2ccccc2NS(=O)(=O)c2ccc(F)cc2)cc1S(=O)(=O)N1CCCCC1, O=C(NC1CCCCC1)C(c1cccnc1)N(C(=O)CCl)c1cccc(Cl)c1 (stereo not drawn), Cc1ccc(CS(=O)(=O)c2ncc(Cl)c(C(=O)Nc3nnc(C(C)C)s3)n2)cc1, Cc1ccc(-n2nc3c(=O)n(C(C)C(=O)NCCC4=CCCCC4)nc(C)c3c2C)cc1 (stereo not drawn), O=C(NCc1ccco1)c1nc2c(nnn2Cc2ccccc2Cl)c(=O)[nH]1, COc1cc(OC)cc(C(=O)Nc2nc(-c3ccccc3)c(-c3ccccc3)o2)c1, Cc1ccc(C(=O)NC(=S)N(C)C2CCCCC2)cc1Br, Cc1ccc(NC(=O)Nc2nnc(-c3ccncc3)s2)cc1C, O=C(/C=C/c1ccco1)Oc1cc(Br)cc(/C=N/NC(=O)c2ccccc2O)c1, Nc1cc2ccncc2c2ccccc12, COc1ccc(CCNC(=O)C(C)n2nc(C)c3c(C)n(-c4ccc(C)cc4)nc3c2=O)c(OC)c1 (stereo not drawn), Cc1ncoc1C(=O)NC1CCCc2c1cnn2-c1ccc(C(C)(C)C)cc1 (stereo not drawn), O=C(Nc1nnc(-c2cccs2)o1)c1cccc(C(F)(F)F)c1, Cn1c(/C=C/c2ccc(Cl)cc2Cl)c([N+](=O)[O-])c(=O)n(C)c1=O, COc1ccc(Br)cc1/C=C/C(=O)c1ccc(NC(C)=O)cc1, CC(=O)Cn1ncc(Br)c(Br)c1=O, C/C(=N\NC(=O)c1cc(-c2cccs2)nc2ccccc12)c1ccccn1, Cc1sc2nc(SCc3ccc(C(=O)O)cc3)n(Cc3ccco3)c(=O)c2c1C, CC(=O)c1c(C)n(-c2ccccc2)c2ccc(O)cc12, COc1ccccc1NC(=O)c1cc2cc(Br)ccc2cc1O, O=C(NCc1cccs1)c1nc2c(nnn2Cc2ccccc2Cl)c(=O)[nH]1, O=C(Nc1ccccc1)C1=C(c2ccccc2)S(=O)(=O)CCS1(=O)=O, Oc1c(Cl)cc(Cl)c2cccnc12, CCOC(=O)/C=C/C(=O)Nc1cccc([N+](=O)[O-])c1, O=c1c2c(nc3c(-c4ccc(Cl)cc4)c[nH]n13)CCC2, COc1cc(OC)c(OC)cc1/C=C/C(=O)c1ccc(NS(=O)(=O)c2ccc(C)cc2)cc1, COc1ccc(-c2csc(NC(=O)c3ccccc3NS(=O)(=O)c3ccc(F)c(F)c3)n2)cc1, C[C@@H]1C[C@@H]2O[C@H]2/C=C\C=C\C(=O)Cc2c(Cl)c(O)cc(O)c2C(=O)O1, C=CCn1c(Oc2ccccc2F)nc2c1c(=O)n(C)c(=O)n2C, c1ccc(CN2CCN(c3ncnc4c3[nH]c3ccccc34)CC2)cc1, COc1ccc(-c2cc(=O)oc3c(C)c(O)ccc23)cc1, COc1ccc(C)cc1NC(=O)c1ccccc1NS(=O)(=O)c1ccc(Cl)s1, O=c1c2ccccc2nc(/C=C/c2ccc([N+](=O)[O-])o2)n1CCCO, COc1ccc(C2=Nn3c(nnc3-c3ccncc3)SC2)cc1, COc1ccc(Nc2cc(Nc3cc(OC)c(OC)c(OC)c3)ncn2)cc1, Cc1sc2ncnc(Sc3nnnn3-c3ccc(Cl)cc3)c2c1C, Cc1cc(C)c(C(=O)/C=C/c2ccc(C(C)C)cc2)c(=O)[nH]1, CCN(Cc1ccccc1)S(=O)(=O)c1ccc(C(=O)Nc2nnc(C3CC3)o2)cc1, COc1cc(/C=C/c2ccc3cccc(O)c3n2)cc(OC)c1OC, O=C(Nc1cccc(S(=O)(=O)N2CCCCC2)c1)c1ccccc1NS(=O)(=O)c1ccc(F)cc1, COc1ccc(CNC(=O)c2cc3c(C)nc4ccccc4c3o2)c(OC)c1, Cc1ccc(S(=O)(=O)Nc2ccccc2C(=O)Nc2nc(-c3ccc(F)cc3)cs2)cc1, COc1ccc(-c2csc(NC(=O)c3ccccc3NS(=O)(=O)c3ccc(C)cc3)n2)cc1, COc1ccc(-c2cc(C)no2)cc1S(=O)(=O)N1CCN(c2ccccc2F)CC1, Cc1ccnc(NC(=O)Cc2ccc(-c3ccccc3)cc2)c1, Cc1cccc(Cc2cnc(N3C(=N)SC(C)C3=O)s2)c1 (stereo not drawn), COc1ccc2cc3c(N)nn(C(=O)Cc4ccccc4OC)c3nc2c1, C/C(=N\Nc1nc2ccccc2[nH]1)c1ccccn1, Cc1c(C#N)c(NC(=O)CCl)n(Cc2cccs2)c1C, Cc1nc(N)c(C#N)c(-c2cccnc2)c1-c1ccccc1, CC(C)c1ccc(-c2nnn(CCC(=O)O)n2)cc1, COc1ccc2cc3c(N)nn(C(=O)C4CCC(C(C)(C)C)CC4)c3nc2c1 (stereo not drawn), Cc1ccc(C(C)C)c(OCc2ccc(C(=O)N/N=C/c3ccc(C(=O)O)cc3)cc2)c1, CCc1c(C)sc2nc(C(C)C)nc(SCC(=O)N3CCc4ccccc4C3)c12, C/C(=N\NC(=O)COc1ccccc1-c1ccccc1)c1ccccn1, C=CCn1c(Oc2ccc(C(=O)OC)cc2)nc2c1c(=O)n(C)c(=O)n2C, COc1cccc(C(=O)/C=C/Nc2ccc(S(=O)(=O)Nc3cccc(C(C)=O)c3)cc2)c1, O=C(OCn1ncc(Br)c(Br)c1=O)c1ccccc1Cl, CCOC(=O)c1ccc(NC(=O)c2ccc(C)c(S(=O)(=O)N3CCOCC3)c2)cc1, Cc1csc2ncnc(N3CCN(C(=S)Nc4ccc(F)cc4F)CC3)c12, C/C(=N\NC(=O)c1ccc(F)cc1)c1ccccn1, Cc1nn(Cc2ccc(Cl)cc2)c(C)c1NC(=O)c1noc2c1CCc1ccccc1-2, CC1Cc2ccccc2N1C(=S)NC(=O)c1cccc(Br)c1 (stereo not drawn), C=CCSc1nsc(NC(=O)Nc2cccc(C(C)=O)c2)n1, N#Cc1c2ccc(O)cc2n2ccccc12, Cc1nc2ccccc2c(C)c1C(=O)c1ccc(F)cc1.Cl, O=C(c1nnsc1S(=O)(=O)c1ccc(Cl)cc1)N1CCOCC1, O=S(=O)(Nc1nc2ccccc2nc1N1CCN(c2ccccc2F)CC1)c1ccc(Cl)cc1, CCOc1cc(C)c(Cl)cc1S(=O)(=O)n1nnc2ccccc21, C/C(=N\NC(=O)Cc1ccc(Cl)cc1)c1ccccn1, CN(Cc1nccs1)C(=O)c1cc(COc2cccc3cnccc23)on1, O=C(Nc1ccc(S(=O)(=O)N2CCCCC2)cc1)c1ccc(CN2CCOCC2)cc1, O=C(/C(=C\c1ccccc1)c1nc2ccccc2[nH]1)c1ccc(Cl)cc1, C/C(=N\NC(=O)C(C)Oc1ccc([N+](=O)[O-])cc1)c1ccccn1 (stereo not drawn), O=[N+]([O-])c1ccc(O)c(-c2cc(C(F)(F)F)nc(-c3ccccc3)n2)c1, CC(=O)c1cn(CCOc2ccccc2C)c2ccccc12, COc1ccc(CNc2ncnc3ccccc23)cc1, COc1ccc(CS(=O)/C(Cl)=C(/Cl)C(=O)Nc2ccc(OC)nc2)cc1 (stereo not drawn), O=C(Oc1cc2oc(=O)cc(-c3ccccc3)c2cc1Cl)C1CCCCC1, O=[N+]([O-])c1cc([N+](=O)[O-])c2oc(-c3ccccc3)c(Br)c2c1O, Nc1ncc([N+](=O)[O-])c(N2CCCCCC2)n1, O=C(Nc1cc(S(=O)(=O)Nc2ccccc2Cl)ccc1O)c1cc2c(s1)CCCC2, COc1ccc2c(c1)c(C(C)=O)c(C)n2-c1ccc(C(C)=O)cc1, O=C(NCCc1ccccc1F)c1ccc2c(c1)OCCO2, COc1ccc(N(C(=O)CCl)C(C(=O)NC2CCCCC2)c2cccnc2)cc1 (stereo not drawn), COc1ccc2c(C(=O)CCl)c[nH]c2c1, N#C/C(=C(/O)COc1ccc(Cl)cc1)c1nc2ccccc2s1, CC(=O)n1c(Cl)c(NC(=O)CCl)c2ccccc21, Br.CCCCCCCCCCn1c2c(c(=N)c3c1CCC3)CCC2, CC(C)c1ccc(-n2c(-c3ccccc3)c[n+]3c2CCc2ccccc2-3)cc1.[Br-], O=C(Nc1ccc(S(=O)(=O)N2CCCCC2)cc1)c1ccc(CN2CCc3ccccc3C2)cc1, COc1ccc(Cc2nc3ccc(C(=O)N4CCN(C)C(C)C4)cc3o2)cc1OC (stereo not drawn), O=C(CSc1nnc2c(n1)[nH]c1ccccc12)NC1CCCCC1, O=C(Nc1ccc(C(F)(F)F)cc1)C1CCN(S(=O)(=O)c2ccc(N3CCCC3=O)cc2)CC1, N#C/C(=C(/O)COC(=O)COc1cccc(Br)c1)c1nc2ccccc2[nH]1, CCOc1ccc(S(=O)(=O)Nc2cnc3ccccc3c2)cc1, COc1ccc(NC(=O)/C(Cl)=C(/Cl)S(=O)(=O)Cc2ccccc2)cn1, Cc1ccc(NC(=O)/C=C/c2ccc([N+](=O)[O-])s2)c(C)c1
